Assay results taken from PubChem BioAssay.
For part of these data: Measured potencies and affinities stand elsewhere. Active and inactive are the calls of the source.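 Rule for the calls, unless noted: active = earlier screen potentiator hit that boosts the TRPC4 ion channel at some dose, with a dose response; inactive = no potentiation, no dose response, or not a prior hit.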

What was measured:
[1] = system: TRPC4 beta (transient receptor potential cation channel C4), mouse; assay: activators of mouse TRPC4 channel, confirmation, cell-based, Fluo4 calcium, HEK293 TRPC4beta/mu-opioid, duplicates, 10 µM (AID 2426;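 active = fluorescence ratio normalized to control raised more than 50% in primary screen plus both repeat runs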); details: Fluo4 calcium fluorescence, at 10 µM; hits give high values
[2] = system: transient receptor potential cation channel C4 beta (TRPC4), mouse; assay: activators of mouse TRPC4 channel, confirmation, cell-based, second round, Fluo4, HEK293 TRPC4beta/mu-opioid, 1 µM (AID 2461;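 active = primary screen active and over 50% activation in each of two duplicate runs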); details: Fluo4 calcium fluorescence, at 1 µM; hits give high values
[3] = system: TRPC4 (transient receptor potential cation channel C4 beta), mouse; assay: positive allosteric modulators of mouse TRPC4, confirmation, cell-based, second round, Fluo-4, HEK293 TRPC4beta/mu-opioid, 1 µM (AID 2554;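 active = primary screen hit whose fluorescence ratio, in both repeats, exceeds the weak agonist control mean by 3 SD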); details: DAMGO EC20, Fluo-4 calcium flux, at 1 µM; hits give high values
[4] = system: TRPC4 beta (transient receptor potential cation channel C4), mouse; assay: positive allosteric modulators of mouse TRPC4, confirmation, cell-based, Fluo-4, HEK293 TRPC4beta/mu-opioid (AID 2555;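 active = primary screen hit whose calcium fluorescence ratio, in both repeats, exceeds the weak agonist control mean by 3 SD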); details: DAMGO EC20, Fluo-4 calcium flux, at 10 µM; hits give high values
[5] = molecular target: Short transient receptor potential channel 4 (Mus musculus) (UniProt Q9QUQ5); assay: inhibitors of mouse TRPC4 channel, confirmation, cell-based, Fluo4, HEK293 TRPC4beta/mu-opioid (AID 2636;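 active = calcium signal cut by more than 3 SD below the full-agonist control yet still positive, in both repeats and the earlier primary screen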); details: DAMGO, Fluo4 calcium flux, at 10 µM; hits give high values
Chain of Short transient receptor potential channel 4 (Mus musculus) (Q9QUQ5 whole entry, looked up): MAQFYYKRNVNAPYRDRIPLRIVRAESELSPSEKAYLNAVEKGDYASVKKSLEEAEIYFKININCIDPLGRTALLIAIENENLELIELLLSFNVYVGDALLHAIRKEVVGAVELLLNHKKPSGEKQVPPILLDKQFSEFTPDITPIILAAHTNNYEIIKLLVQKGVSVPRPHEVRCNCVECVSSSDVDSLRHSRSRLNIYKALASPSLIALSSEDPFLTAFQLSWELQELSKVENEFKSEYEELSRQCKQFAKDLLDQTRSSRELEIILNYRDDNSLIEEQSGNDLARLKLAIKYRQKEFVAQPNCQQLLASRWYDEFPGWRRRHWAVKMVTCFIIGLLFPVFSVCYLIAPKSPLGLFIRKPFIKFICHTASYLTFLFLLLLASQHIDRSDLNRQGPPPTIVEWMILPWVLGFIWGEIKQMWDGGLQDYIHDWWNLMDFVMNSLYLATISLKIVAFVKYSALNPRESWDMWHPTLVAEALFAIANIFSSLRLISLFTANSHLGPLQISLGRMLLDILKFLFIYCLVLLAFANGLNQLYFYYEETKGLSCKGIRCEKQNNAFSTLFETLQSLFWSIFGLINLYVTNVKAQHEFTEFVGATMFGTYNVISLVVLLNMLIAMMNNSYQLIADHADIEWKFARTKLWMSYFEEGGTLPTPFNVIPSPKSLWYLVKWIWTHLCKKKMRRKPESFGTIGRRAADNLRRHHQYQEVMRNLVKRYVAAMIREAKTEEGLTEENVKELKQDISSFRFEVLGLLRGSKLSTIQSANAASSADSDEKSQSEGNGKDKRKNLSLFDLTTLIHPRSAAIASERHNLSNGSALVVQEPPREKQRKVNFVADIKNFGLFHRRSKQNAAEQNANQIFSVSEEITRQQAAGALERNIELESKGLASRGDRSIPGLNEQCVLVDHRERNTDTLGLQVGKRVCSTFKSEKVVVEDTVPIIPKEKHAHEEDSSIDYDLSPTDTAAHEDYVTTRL

[6] = molecular target: Short transient receptor potential channel 4 (Mus musculus) (UniProt Q9QUQ5); assay: inhibitors of mouse TRPC4 channel, confirmation, cell-based, second round, Fluo4, HEK293 TRPC4beta/mu-opioid, 1 µM (AID 2637;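 active = calcium signal ratio cut to more than 3 SD under the fully stimulated control mean yet still positive, in both repeats and the primary screen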); details: Fluo4 calcium flux, DAMGO, at 1 µM; hits give high values
[7] = molecular target: Short transient receptor potential channel 4 (Mus musculus) (UniProt Q9QUQ5); assay: mouse TRPC4 channel activators, dose response, cell-based, HEK293 TRPC4/mu-opioid, Fluo-4 calcium (AID 434937;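 active = primary screen activator hit with a dose response curve and TRPC4 channel activation at any tested dose; inactive = no activation, no dose response, or not a primary hit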)
[8] = molecular target: Short transient receptor potential channel 4 (Mus musculus) (UniProt Q9QUQ5); assay: TRPC4 positive allosteric modulators, dose response, cell-based, HEK293 TRPC4/mu-opioid, Fluo-4 calcium, EC20 DAMGO (AID 434941);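 note: calcium entry triggered by an EC20 dose of DAMGO at the co-expressed mu-opioid receptor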
[9] = molecular target: Short transient receptor potential channel 4 (Mus musculus) (UniProt Q9QUQ5); assay: mouse TRPC4 channel inhibitors, dose response, cell-based, HEK293 TRPC4/mu-opioid, Fluo-4 calcium (AID 434942;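 active = primary screen inhibitor hit that blocks the TRPC4 channel at some tested dose, yielding a dose curve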)
[10] = molecular target: Short transient receptor potential channel 6 (Mus musculus) (UniProt Q61143); assay: inhibition of mouse TRPC6 channel, confirmation, selectivity assay for TRPC4 inhibitor project, cell-based, HEK293, membrane potential dye, duplicate (AID 434948;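 active = active in primary screen and both duplicates, each dropping signal beyond three positive-control SD with fluorescence still positive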); details: HEK293 TRPC6, membrane potential dye fluorescence, at 10 µM, stimulated with maximal-effect acetylcholine; hits give high values
Chain of Short transient receptor potential channel 6 (Mus musculus) (Q61143 whole entry, looked up): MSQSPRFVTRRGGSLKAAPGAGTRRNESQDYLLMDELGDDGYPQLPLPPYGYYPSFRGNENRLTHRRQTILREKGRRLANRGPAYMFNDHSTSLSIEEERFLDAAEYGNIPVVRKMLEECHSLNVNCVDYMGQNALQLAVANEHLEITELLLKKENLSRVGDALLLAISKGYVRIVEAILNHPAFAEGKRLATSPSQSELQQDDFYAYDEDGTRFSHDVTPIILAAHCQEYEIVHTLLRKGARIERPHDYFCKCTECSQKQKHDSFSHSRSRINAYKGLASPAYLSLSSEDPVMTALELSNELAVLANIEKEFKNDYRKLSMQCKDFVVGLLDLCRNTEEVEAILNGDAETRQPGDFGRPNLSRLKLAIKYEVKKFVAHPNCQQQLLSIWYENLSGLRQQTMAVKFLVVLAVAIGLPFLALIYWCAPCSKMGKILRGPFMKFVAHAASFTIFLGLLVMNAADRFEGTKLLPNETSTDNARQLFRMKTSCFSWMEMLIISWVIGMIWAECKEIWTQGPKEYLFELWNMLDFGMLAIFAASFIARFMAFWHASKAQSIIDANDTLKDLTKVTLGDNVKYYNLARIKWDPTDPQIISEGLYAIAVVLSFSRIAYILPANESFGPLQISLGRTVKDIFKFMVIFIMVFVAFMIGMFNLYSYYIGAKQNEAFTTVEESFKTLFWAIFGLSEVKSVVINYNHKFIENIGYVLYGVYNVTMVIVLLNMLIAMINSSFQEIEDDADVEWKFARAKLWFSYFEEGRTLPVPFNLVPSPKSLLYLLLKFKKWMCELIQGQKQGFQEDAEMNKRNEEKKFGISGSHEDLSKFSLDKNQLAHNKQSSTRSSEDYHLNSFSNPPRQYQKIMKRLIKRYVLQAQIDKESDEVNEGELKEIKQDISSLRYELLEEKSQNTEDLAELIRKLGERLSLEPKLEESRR

[11] = molecular target: Short transient receptor potential channel 6 (Mus musculus) (UniProt Q61143); assay: activation of mouse TRPC6 channel, confirmation, selectivity assay for TRPC4 activator project, cell-based, HEK293, membrane potential dye, duplicate (AID 434950;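 active = membrane potential signal rise above negative control mean plus 3 SD in both duplicates, also active in the earlier TRPC4 screen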;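 for activation: 0% = buffer only wells and 100% = acetylcholine maximal-effect wells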); details: HEK293 TRPC6, membrane potential fluorescence, at 10 µM; hits give high values
[12] = molecular target: Short transient receptor potential channel 6 (Mus musculus) (UniProt Q61143); assay: TRPC6 potentiation by TRPC4 potentiator hits, confirmation, selectivity assay for TRPC4 potentiator project, HEK293 cells, membrane potential dye, duplicate (AID 434952;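 active = compound raising the membrane signal above positive-control mean plus 3 SD in both repeats, and a primary screen hit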); details: HEK293 TRPC6, membrane potential dye fluorescence, at 10 µM, maximal acetylcholine added after compound; hits give high values
[13] = molecular target: Short transient receptor potential channel 4 (Mus musculus) (UniProt Q9QUQ5); assay: calcium flux activators in TRPC4/5HT1a cells, counter-screen for TRPC4 activator project, cell-based, second counter screen, HEK293 TRPC4/5HT1a, Fluo-4 (AID 434977;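 active = calcium signal rise above buffer-control mean plus 5 SD in both duplicates, and also a hit in the primary screen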); details: Fluo-4 calcium flux, at 10 µM; hits give high values
[14] = calcium flux inhibitors in TRPC4/5HT1a cells, confirmation, counter-screen for TRPC4 inhibitor project, cell-based, second counter screen, HEK293 TRPC4/5HT1a, Fluo-4 (AID 434978;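 active = primary screen active whose calcium signal fell more than 3 SD beyond the full-serotonin control mean in both duplicate plates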;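 for outcome: serotonin given first at submaximal then at maximal dose after compound preincubation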); details: Fluo-4 calcium flux, at 10 µM, serotonin added to trigger calcium flux; hits give high values
[15] = system: TRPC4 (mouse), co-expressed with 5HT1a in HEK293; assay: calcium flux potentiators in TRPC4/5HT1a cells, confirmation, counter-screen for TRPC4 potentiator project, cell-based, second counter screen, HEK293 TRPC4/5HT1a, Fluo-4 (AID 434979;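 active = signal rise over 3 SD above mean of control wells given weak agonist, in both repeats and first screen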); details: Fluo-4 calcium flux, at 10 µM, serotonin added at its EC20 dose; hits give high values
[16] = calcium flux activation in mu-opioid HEK293 cells, confirmation, counter-screen for TRPC4 activator project, cell-based, HEK293 mu-opioid receptor line (AID 449723;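 active = hit in primary screen, with calcium signal over 5 SD above buffer well mean in both duplicates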;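 note: counter screen cells carry the mu-opioid receptor alone and lack TRPC4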); details: Fluo-4 calcium fluorescence, at 10 µM; hits give high values
[17] = calcium flux enhancement in mu-opioid HEK293 cells, confirmation, counter-screen for TRPC4 allosteric potentiator project, cell-based, HEK293 mu-opioid receptor line (AID 449724;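 active = calcium signal rise more than 3 SD above the low-dose agonist control mean, in both duplicate plates and the primary screen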); details: Fluo-4 calcium flux, at 10 µM, compound added before EC20 DAMGO stimulus; hits give high values

Cc1oc2c(c1C(=O)c1ccccc1)C(=O)C(=O)c1ccccc1-2
active: inhibition [5] 68% | inhibition [14] 30.8%
inactive: outcome [1] | outcome [2] | outcome [3] | outcome [4] | outcome [6] | outcome [7] | outcome [8] | outcome [9] | outcome [10] | outcome [11] | outcome [12] | outcome [13] | outcome [15] | outcome [16] | outcome [17]

Clc1cc(/C=N\NC2=NCCN2)cc(Cl)n1
inactive: outcome [1] | outcome [2] | outcome [3] | outcome [4] | outcome [5] | outcome [6] | outcome [7] | outcome [8] | outcome [9] | outcome [10] | outcome [11] | outcome [12] | outcome [13] | outcome [14] | outcome [15] | outcome [16] | outcome [17]

CC1CC(C)CN(CCCNC(=O)C2CCCN(c3ncnc4c3nc3n4CCCCC3)C2)C1 (stereo not given)
active: potentiation [3] 18% | potentiation [15] 17.1%
inactive: outcome [1] | outcome [2] | outcome [4] | outcome [5] | outcome [6] | outcome [7] | outcome [8] | outcome [9] | outcome [10] | outcome [11] | outcome [12] | outcome [13] | outcome [14] | outcome [16] | outcome [17]

CCOc1nc(C)cc(C)c1S(=O)(=O)c1cccc(C)c1
inactive: outcome [1] | outcome [2] | outcome [3] | outcome [4] | outcome [5] | outcome [6] | outcome [7] | outcome [8] | outcome [9] | outcome [10] | outcome [11] | outcome [12] | outcome [13] | outcome [14] | outcome [15] | outcome [16] | outcome [17]

CCCC1=C(C(=O)OCC)C(c2cc(Cl)cc(OC)c2OCC(=O)OCC)NC(=O)N1 (stereo not given)
active: potentiation [4] 22% | potentiation [15] 5.72%
inactive: outcome [1] | outcome [2] | outcome [3] | outcome [5] | outcome [6] | outcome [7] | outcome [8] | outcome [9] | outcome [10] | outcome [11] | outcome [12] | outcome [13] | outcome [14] | outcome [16] | outcome [17]

O=C(NCCCN1CCCC1=O)c1ccc(CNS(=O)(=O)c2ccc(F)cc2)cc1
active: potentiation [15] 14.7%
inactive: outcome [1] | outcome [2] | outcome [3] | outcome [4] | outcome [5] | outcome [6] | outcome [7] | outcome [8] | outcome [9] | outcome [10] | outcome [11] | outcome [12] | outcome [13] | outcome [14] | outcome [16] | outcome [17]

C=CCNC(=S)N1CCN(C2CCCCC2)CC1
inactive: outcome [1] | outcome [2] | outcome [5] | outcome [6] | outcome [7] | outcome [8] | outcome [9] | outcome [10] | outcome [11] | outcome [12] | outcome [13] | outcome [14] | outcome [16] | outcome [17]
active: potentiation [3] 53% | potentiation [4] 36% | potentiation [15] 18.6%

Cc1ccc(C(=O)Nc2ccccc2C(=O)N2CC3(C)CC2CC(C)(C)C3)cc1 (stereo not given)
inactive: outcome [1] | outcome [2] | outcome [3] | outcome [4] | outcome [5] | outcome [6] | outcome [7] | outcome [8] | outcome [9] | outcome [10] | outcome [11] | outcome [12] | outcome [13] | outcome [14] | outcome [15] | outcome [16] | outcome [17]

O=C(COc1coc(CN2CCN(c3ccccc3F)CC2)cc1=O)Nc1ccccc1
inactive: outcome [1] | outcome [2] | outcome [3] | outcome [4] | outcome [5] | outcome [6] | outcome [7] | outcome [8] | outcome [9] | outcome [10] | outcome [11] | outcome [12] | outcome [13] | outcome [14] | outcome [15] | outcome [16] | outcome [17]

COc1cc(Br)cc(C2C3=C(CCCC3=O)N(c3ccc(F)cc3)C3=C2C(=O)CCC3)c1O
active: potentiation [4] 29% | potentiation [15] 31.7%
inactive: outcome [1] | outcome [2] | outcome [3] | outcome [5] | outcome [6] | outcome [7] | outcome [8] | outcome [9] | outcome [10] | outcome [11] | outcome [12] | outcome [13] | outcome [14] | outcome [16] | outcome [17]

CCCC(=O)Nc1c(-c2ccccc2)c(=O)c(C)nn1-c1ccc(Cl)cc1
active: activation [11] 33.5%
inactive: outcome [1] | outcome [2] | outcome [3] | outcome [4] | outcome [5] | outcome [6] | outcome [7] | outcome [8] | outcome [9] | outcome [10] | outcome [12] | outcome [13] | outcome [14] | outcome [15] | outcome [16] | outcome [17]

CC(=O)c1cccc(Nc2cc(C)nc3c(C)cc(C)cc23)c1
inactive: outcome [1] | outcome [2] | outcome [3] | outcome [4] | outcome [5] | outcome [6] | outcome [7] | outcome [8] | outcome [9] | outcome [11] | outcome [12] | outcome [13] | outcome [14] | outcome [15] | outcome [16] | outcome [17]
active: inhibition [10] 25.5%

CCOc1cc(O)c(-c2[nH]ncc2-c2nc(C)cs2)cc1CC
inactive: outcome [1] | outcome [2] | outcome [3] | outcome [5] | outcome [6] | outcome [7] | outcome [8] | outcome [9] | outcome [10] | outcome [11] | outcome [12] | outcome [13] | outcome [14] | outcome [16] | outcome [17]
active: potentiation [4] 21% | potentiation [15] 20%

CCc1ccc(OCc2ccc(C(=O)NCc3ccccn3)o2)cc1
inactive: outcome [1] | outcome [2] | outcome [3] | outcome [5] | outcome [6] | outcome [7] | outcome [8] | outcome [9] | outcome [10] | outcome [11] | outcome [12] | outcome [13] | outcome [14] | outcome [15] | outcome [16] | outcome [17]
active: potentiation [4] 19%

O=C(CN1CCCN(S(=O)(=O)c2ccc(F)cc2)CC1)Nc1ccccc1Br
inactive: outcome [1] | outcome [2] | outcome [3] | outcome [4] | outcome [6] | outcome [7] | outcome [8] | outcome [9] | outcome [10] | outcome [11] | outcome [12] | outcome [13] | outcome [14] | outcome [15] | outcome [16] | outcome [17]
active: inhibition [5] 70%
